Test results published in the OligoGym collection.

These sequences were tested against SLC34A1 (assay: pooled miR-30 sensor sort-seq; sequence = guide strand). Settings: shRNA.
Further: reference of the scale not given here.

| Sequence | sensor-assay potency score (higher = more potent) |
| --- | --- |
| TCTGTGATGATCTTGAGCAGGT | 0.374 |
| TAGTCATGTGTACACGTGCAGA | -1.32 |
| TCTCAATGCTGATCACACCAAG | -0.785 |
| TTGATGAGCACCACGAAGGCCA | -0.0356 |
| TTAAAGCAGTCATGCACCGTGG | -0.651 |
| TAGAGGACGGCAAACCAGCGGT | -0.623 |
| TGGACCACGAAGGTCATGCTGG | -0.818 |
| TCCGTATTGATGACCTTCTGGA | -0.714 |

What follows are sequences tested against SLC35D2 in the same assay as above. Settings: shRNA.

| Sequence | sensor-assay potency score (higher = more potent) |
| --- | --- |
| TATAGTATCATTATGGTGGCTG | 0.443 |
| TACATTTCTTGAGACTGCCATT | -1.38 |
| TAATAGCTGCACAGAACCGTGG | -0.868 |
| TTGTGCTTGATAATCCACTTAT | -0.388 |
| TAAACTGAAACAACTGGCCCTT | 0.105 |
| TTACTTGTGCTTGATAATCCAC | -0.229 |
| TAGACTAAAGACATGTCTGTTT | -0.123 |
| TTTCTTATCAAAATCAGGGAAG | -0.741 |
| TTAGCTTGGACACATATAGTAT | -0.569 |
| TAGCTGCACAGAACCGTGGAGT | -0.729 |
| TAGGATAAACACAACATTCTTC | 0.0517 |
| TTAACTAATTTTATTAGACTAA | -1.13 |

The sequences below were run against SLC38A11 in the same assay as above. Settings: shRNA.

| Sequence | sensor-assay potency score (higher = more potent) |
| --- | --- |
| TTGTGTTGTCTGCTGAACATGA | -0.294 |
| TTTATCAATAAAACAAGGGAAA | -1.2 |
| TTTTATTGACCAAAGACTGGTA | -0.145 |
| TCAAGTATCCACATGTAGCAAA | -0.803 |
| TTCTAGAGAACTGTAAACTAAG | -0.917 |
| TAATTTTCAAATAAGTCCCCTT | 0.231 |
| TTGAGTTCTAGAACTATCCCGA | 0.433 |
| TTAAAGTAGAAAGTTGTGTTGT | 0.823 |
| TTGAGTATTTGTAATAGCCATG | -1.21 |
| TACAACAATGTGGAAAACCGAT | -0.853 |
| TAAACCTGTAGAGATGAGGGAG | 0.481 |
| TCTGCTGAACATGAGACTCTGA | 0.182 |

The sequences below were run against SLC39A12 in the same assay as above. Settings: shRNA.

| Sequence | sensor-assay potency score (higher = more potent) |
| --- | --- |
| TTTTTGATACAAGTACTTCTGG | 0.0669 |
| TTGCTTGTCACTTAACTTGCTT | -0.0821 |
| TTGTGTTTGAACATGAGTCATT | -0.725 |
| TGAAGAACAGATCTCTTCCTGA | 0.419 |
| TGACACAAGATAGCAATCGTAG | -0.876 |
| TATTCTGTAAAGTAGTCTGGGG | -0.404 |
| TTTTGATACAAGTACTTCTGGT | -0.57 |
| TTTGATACAAGTACTTCTGGTC | 0.47 |
